# Test results taken from the supplement of paper PMC13380429.
# Values without a mark were called inactive.
# Tested on: Vero E6 infected with SARS-CoV-2
# Assay: inhibition of SARS-CoV-2 cytopathic effect; higher = more antiviral protection, active = above 15
# Settings: 48 h
SMILES,inhibition of SARS-CoV-2 cytopathic effect (1 nM),inhibition of SARS-CoV-2 cytopathic effect (8.33 nM) [%],inhibition of SARS-CoV-2 cytopathic effect (100 nM) [%],inhibition of SARS-CoV-2 cytopathic effect (833.33 nM) [%],inhibition of SARS-CoV-2 cytopathic effect (10000 nM)
COc1cc2c(c(OC)c1OC)-c1ccc(OC)c(=O)cc1[C@@H](NC(C)=O)CC2 [colchicine],2.74%,2.19,0.8,-0.41,1.35%
N=C(N)NC(=N)Nc1ccccc1 [1-phenylbiguanide],-1.07%,-0.09,0.97,1.34,-1.5%
O=C(Cc1ccccc1)Nc1nc2ccc(Cl)cc2c2nc(-c3ccco3)nn12,3.65%,4.32,3.84,2.42,4.22%
NC(=O)NC1NC(=O)NC1=O (stereo not given) [allantoin],-0.84%,-1.51,-2.49,-1.11,1.18%
Cc1c(Cl)cccc1S(=O)(=O)Nc1nc(CC(=O)N2CCN(C)CC2)cs1,1.65%,0.23,-1.13,3.23,2.25%
Cc1cc(C)cc(C(=O)NOCCCCCC(=O)NO)c1,2.07%,-0.95,-1.04,-9.5,-23.1%
CCOC(=O)[C@H](CCc1ccccc1)N[C@@H](C)C(=O)N1[C@H](C(=O)O)C[C@H]2CCCC[C@@H]21 [trandolapril],-1.1%,-1.62,-0.26,-0.12,1.62%
CCCOc1ccc(S(=O)(=O)N2CCN(CCO)CC2)cc1-c1nc2c(CCC)cn(CC)c2c(=O)[nH]1 [mirodenafil],-1.57%,0.66,-2.49,-3.18,-6.03%
OC1=c2ccccc2=C(NC2CCCCC2)/C1=C\c1ccccc1,0.53%,0.22,0.42,13.8,45.5% (active)
COc1cc([C@@H]2c3cc4c(cc3[C@@H](O[C@@H]3O[C@@H]5CO[C@@H](c6cccs6)O[C@H]5[C@H](O)[C@H]3O)[C@H]3COC(=O)[C@H]23)OCO4)cc(OC)c1O [teniposide],1.37%,2.49,4.69,1.54,-7.08%
CC(C)Oc1ccc(-c2nc(-c3cccc4c3CC[C@@H]4NCCO)no2)cc1C#N [ozanimod],-1.23%,-0.27,2.87,0.63,59.2% (active)
CN1C2C=C(c3sccc3Br)CC1CC2 (stereo not given),24.2% (active),-2.54,-0.99,-2.31,3.11%
CC(=O)NS(=O)(=O)c1ccc(N)cc1 [sulfacetamide],0.35%,2.07,1.95,2.14,0.21%
CC(C)=CCC/C(C)=C/CC/C(C)=C/CSc1ccccc1C(N)=O [farnesyl-thiosalicylic-acid-amide],-1.77%,-2.42,-3.06,-5.68,-2.46%
CCCN(CC1CC1)c1nc(C)nc(Nc2c(Cl)cc(Cl)cc2Cl)c1Cl,4.5%,2.92,1.63,0.09,1.2%
CC(CNS(=O)(=O)C(C)C)c1ccc(-c2ccc(C#N)cc2)cc1 (stereo not given),-2%,0.02,0.68,0.84,0.85%
Nc1nnc(-c2cccc(Cl)c2Cl)c(N)n1 [lamotrigine],-2.3%,-2.08,-1.73,-0.07,0.08%
N[C@H]1C(O)O[C@H](CO)[C@@H](O)[C@@H]1O (mixture of isomers) [glucosamine],3.44%,0.07,2.73,0.81,1.42%
CC(=O)N1CCN(CCOc2ccc(C3CCN(C4=Nn5c(nnc5C(F)(F)F)CC4)CC3)cc2)CC1,0.09%,1.43,0.26,1.65,1.88%
